Several values for one entry are separate records, joined by “and”; a condition that tells them apart may be missing. Equal values may be shown once. The panel holds about 83,000 compounds, 20% with a hit somewhere; the sample as a whole holds those more often.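 96-well plates, one dose, 48 hours. Percent growth reported; active if below 10.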
Columns and labels:
Assay in all cases: NCI-60 one-dose screen, 48 h (100 = growth as untreated, 0 = no growth, -100 = all killed)
DU-145 prostate = system: DU-145 prostate
K-562 leukemia = system: K-562 leukemia
MALME-3M melanoma = system: MALME-3M melanoma
MDA-MB-231 breast = system: MDA-MB-231 breast
RXF 393 renal = system: RXF 393 renal
SF-268 CNS = system: SF-268 CNS
SF-295 CNS = system: SF-295 CNS
SF-539 CNS = system: SF-539 CNS
UACC-257 melanoma = system: UACC-257 melanoma
M14 melanoma = system: M14 melanoma

Measured: growth

NC(=S)N/N=C(\c1ccc(Br)cc1)C1CC1
inactive: DU-145 prostate; 10 µM unless noted 96.8% and 107% | K-562 leukemia; 10 µM unless noted 38% and 43.1% | MALME-3M melanoma; 10 µM unless noted 84.3% | MDA-MB-231 breast; 10 µM unless noted 67.2% | RXF 393 renal; 10 µM unless noted 122% and 98.1% | SF-268 CNS; 10 µM unless noted 97.2% and 103% | SF-295 CNS; 10 µM unless noted 93.5% and 81.8% | SF-539 CNS; 10 µM unless noted 99% and 100% | UACC-257 melanoma; 10 µM unless noted 63.1%

Nc1n[nH]c(=S)n1-c1ccc(Cl)cc1
inactive: DU-145 prostate; 10 µM unless noted 108% | K-562 leukemia; 10 µM unless noted 102% | MALME-3M melanoma; 10 µM unless noted 102% | MDA-MB-231 breast; 10 µM unless noted 112% | RXF 393 renal; 10 µM unless noted 96.7% | SF-268 CNS; 10 µM unless noted 100% | SF-295 CNS; 10 µM unless noted 148% | SF-539 CNS; 10 µM unless noted 93% | UACC-257 melanoma; 10 µM unless noted 93.5%

COc1ccc(Cl)cc1C(=O)NCCc1ccc(S(=O)(=O)NC(=O)NC2CCCCC2)cc1
inactive: DU-145 prostate; 10 µM 124% and 120% | DU-145 prostate; 100 µM 79.8% | K-562 leukemia; 10 µM 102% | K-562 leukemia; 100 µM 66.6% | MALME-3M melanoma; 10 µM 126% and 96.5% | MALME-3M melanoma; 100 µM 71.9% | MDA-MB-231 breast; 10 µM 96.7% and 105% | MDA-MB-231 breast; 100 µM 61.9% | RXF 393 renal; 10 µM 110% and 104% | RXF 393 renal; 100 µM 51.6% | SF-268 CNS; 10 µM 113% and 105% | SF-268 CNS; 100 µM 74.3% | SF-295 CNS; 10 µM 90.2% and 105% | SF-295 CNS; 100 µM 74% | SF-539 CNS; 10 µM 113% and 102% | SF-539 CNS; 100 µM 68.8% | UACC-257 melanoma; 10 µM 106% | UACC-257 melanoma; 100 µM 85.9% | M14 melanoma; 10 µM 113% and 104% | M14 melanoma; 100 µM 67.9%

Nc1ccc(N=Nc2ccc(S(=O)(=O)O)cc2)cc1S(=O)(=O)O
inactive: DU-145 prostate; 10 µM unless noted 112% and 104% | K-562 leukemia; 10 µM unless noted 105% | MALME-3M melanoma; 10 µM unless noted 117% and 112% | MDA-MB-231 breast; 10 µM unless noted 88.2% and 104% | RXF 393 renal; 10 µM unless noted 99.9% and 61.2% | SF-268 CNS; 10 µM unless noted 95.2% and 103% | SF-295 CNS; 10 µM unless noted 121% and 87.8% | SF-539 CNS; 10 µM unless noted 102% and 100% | UACC-257 melanoma; 10 µM unless noted 150%

Reference: PubChem BioAssay (NCI)
